About 2,000 (36%) of roughly 5,500 compounds were called active. Inconclusive results (about 18%) are left out. Rule as the data show it: active = normalized growth mostly below about 0.91 (no sharp cut-off); inconclusive = no clear call, values can overlap the other calls; inactive = mostly above about 0.92. The list shows a part of the results.
Experiment: chemical genetic growth profiling, strain panel (AID 1159580);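 also: tested at 20 µM; growth read once vehicle control cultures reached saturation at 30 °C; 1 = growth at the plate median or of vehicle wells; lower values mean less growth of the strain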
Settings: growth OD
[1] = S. cerevisiae deletion strains, locus YAL013W, strain DEP1, hits give low values
[2] = S. cerevisiae deletion strains, locus YAL040C, strain CLN3, hits give low values
[3] = S. cerevisiae deletion strains, locus YCL061C, strain MRC1 (second series), hits give low values
[4] = S. cerevisiae deletion strains, locus YDR363W, strain ESC2, hits give low values
[5] = S. cerevisiae deletion strains, locus YER002W, strain NOP16, hits give low values
[6] = S. cerevisiae deletion strains, locus YJR075W, strain HOC1, hits give low values
[7] = S. cerevisiae deletion strains, locus YMR263W, strain SAP30, hits give low values
[8] = S. cerevisiae deletion strains, locus YNL175C, strain NOP13, hits give low values
[9] = S. cerevisiae deletion strains, locus YNL197C, strain WHI3, hits give low values
[10] = S. cerevisiae deletion strains, locus YNL224C, strain SQS1, hits give low values
[11] = S. cerevisiae deletion strains, locus YOR083W, strain WHI5 (second series), hits give low values
[12] = S. cerevisiae deletion strains, locus YPL055C, strain LGE1, hits give low values
[13] = S. cerevisiae deletion strains, locus YGR078C, strain PAC10, hits give low values
[14] = S. cerevisiae deletion strains, locus YNL153C, strain GIM3, hits give low values
[15] = S. cerevisiae deletion strains, locus YAR019C, strain CDC15, hits give low values
[16] = S. cerevisiae deletion strains, locus YBL105C, strain PKC1, hits give low values
[17] = S. cerevisiae deletion strains, locus YBR135W, strain CKS1, hits give low values
[18] = S. cerevisiae deletion strains, locus YBR136W, strain MEC1, hits give low values
[19] = S. cerevisiae deletion strains, locus YBR160W, strain CDC28, hits give low values
[20] = S. cerevisiae deletion strains, locus YDL017W, strain CDC7, hits give low values
[21] = S. cerevisiae deletion strains, locus YDL028C, strain MPS1, hits give low values
[22] = S. cerevisiae deletion strains, locus YDL101C, strain DUN1, hits give low values
[23] = S. cerevisiae deletion strains, locus YDL108W, strain KIN28, hits give low values
[24] = S. cerevisiae deletion strains, locus YDL132W, strain cdc53, hits give low values
[25] = S. cerevisiae deletion strains, locus YDL214C, strain PRR2, hits give low values
[26] = S. cerevisiae deletion strains, locus YDR052C, strain DBF4, hits give low values
[27] = S. cerevisiae deletion strains, locus YDR054C, strain cdc34, hits give low values
[28] = S. cerevisiae deletion strains, locus YDR226W, strain ADK1, hits give low values
[29] = S. cerevisiae deletion strains, locus YDR477W, strain SNF1, hits give low values
[30] = S. cerevisiae deletion strains, locus YER123W, strain YCK3, hits give low values
[31] = S. cerevisiae deletion strains, locus YER133W, strain GLC7, hits give low values
[32] = S. cerevisiae deletion strains, locus YFL009W, strain cdc4, hits give low values
[33] = S. cerevisiae deletion strains, locus YFL029C, strain CAK1, hits give low values
[34] = S. cerevisiae deletion strains, locus YFR003C, strain YPI1, hits give low values
[35] = S. cerevisiae deletion strains, locus YFR019W, strain FAB1, hits give low values
[36] = S. cerevisiae deletion strains, locus YFR028C, strain CDC14, hits give low values
[37] = S. cerevisiae deletion strains, locus YGR040W, strain KSS1, hits give low values
[38] = S. cerevisiae deletion strains, locus YGR052W, strain FMP48, hits give low values
[39] = S. cerevisiae deletion strains, locus YGR092W, strain DBF2, hits give low values
[40] = S. cerevisiae deletion strains, locus YHR030C, strain SLT2, hits give low values
[41] = S. cerevisiae deletion strains, locus YHR079C, strain IRE1, hits give low values
[42] = S. cerevisiae deletion strains, locus YHR082C, strain KSP1, hits give low values
[43] = S. cerevisiae deletion strains, locus YHR205W, strain SCH9, hits give low values
[44] = S. cerevisiae deletion strains, locus YIL147C, strain SLN1, hits give low values
[45] = S. cerevisiae deletion strains, locus YJL095W, strain BCK1, hits give low values
[46] = S. cerevisiae deletion strains, locus YJL128C, strain PBS2, hits give low values
[47] = S. cerevisiae deletion strains, locus YJL157C, strain FAR1, hits give low values
[48] = S. cerevisiae deletion strains, locus YJR016C, strain ILV3, hits give low values
[49] = S. cerevisiae deletion strains, locus YJR066W, strain TOR1 (second series), hits give low values
[50] = S. cerevisiae deletion strains, locus YJR066W, strain TOR1, hits give low values
[51] = S. cerevisiae deletion strains, locus YKL048C, strain ELM1, hits give low values
[52] = S. cerevisiae deletion strains, locus YKL067W, strain YNK1, hits give low values
[53] = S. cerevisiae deletion strains, locus YKL101W, strain HSL1, hits give low values
[54] = S. cerevisiae deletion strains, locus YKL193C, strain SDS22, hits give low values
[55] = S. cerevisiae deletion strains, locus YKL203C, strain TOR2, hits give low values
[56] = S. cerevisiae deletion strains, locus YLR113W, strain HOG1, hits give low values
[57] = S. cerevisiae deletion strains, locus YLR133W, strain CKI1, hits give low values
[58] = S. cerevisiae deletion strains, locus YLR403W, strain SFP1, hits give low values
[59] = S. cerevisiae deletion strains, locus YML070W, strain DAK1, hits give low values
[60] = S. cerevisiae deletion strains, locus YMR001C, strain CDC5, hits give low values
[61] = S. cerevisiae deletion strains, locus YMR205C, strain PFK2 (second series), hits give low values
[62] = S. cerevisiae deletion strains, locus YMR277W, strain FCP1, hits give low values
[63] = S. cerevisiae deletion strains, locus YNL006W, strain LST8, hits give low values
[64] = S. cerevisiae deletion strains, locus YNL020C, strain ARK1, hits give low values
[65] = S. cerevisiae deletion strains, locus YNL161W, strain CBK1, hits give low values
[66] = S. cerevisiae deletion strains, locus YNL183C, strain NPR1, hits give low values
[67] = S. cerevisiae deletion strains, locus YNL207W, strain RIO2, hits give low values
[68] = S. cerevisiae deletion strains, locus YNL222W, strain SSU72, hits give low values
[69] = S. cerevisiae deletion strains, locus YNL307C, strain MCK1 (second series), hits give low values
[70] = S. cerevisiae deletion strains, locus YOL078W, strain AVO1, hits give low values
[71] = S. cerevisiae deletion strains, locus YOL136C, strain PFK27, hits give low values
[72] = S. cerevisiae deletion strains, locus YOR061W, strain CKA2, hits give low values
[73] = S. cerevisiae deletion strains, locus YOR119C, strain RIO1, hits give low values
[74] = S. cerevisiae deletion strains, locus YOR231W, strain MKK1, hits give low values
[75] = S. cerevisiae deletion strains, locus YOR329C, strain SCD5, hits give low values
[76] = S. cerevisiae deletion strains, locus YPL031C, strain PHO85, hits give low values
[77] = S. cerevisiae deletion strains, locus YPL153C, strain RAD53, hits give low values
[78] = S. cerevisiae deletion strains, locus YPL204W, strain HRR25, hits give low values
[79] = S. cerevisiae deletion strains, locus YPL209C, strain IPL1, hits give low values
[80] = S. cerevisiae deletion strains, locus YPL256C, strain CLN2, hits give low values
[81] = S. cerevisiae deletion strains, locus YPR025C, strain CCL1, hits give low values
[82] = S. cerevisiae deletion strains, locus YPR106W, strain ISR1, hits give low values
[83] = S. cerevisiae deletion strains, locus YPR111W, strain DBF20, hits give low values
[84] = S. cerevisiae deletion strains, strain NNK1, hits give low values
[85] = S. cerevisiae deletion strains, strain TSCII, hits give low values

Measured: normalized growth

O=P(O)(O)C(Cl)(Cl)P(=O)(O)O
inactive: [1] 1.01 | [2] 0.972 | [3] 0.995 | [4] 1.04 | [5] 1.01 | [6] 1.03 | [7] 1 | [8] 1 | [9] 0.968 | [10] 1.02 | [11] 0.973 | [12] 1.02

CC12NC(Cc3ccccc31)c1ccccc12 (stereo not given)
inactive: [2] 0.983 | [3] 0.984 | [4] 1.04 | [5] 1.01 | [13] 0.992 | S. cerevisiae deletion strains, locus YNL128W, strain TEP1, hits give low values 1.06 | [14] 0.997 | [8] 1 | [9] 1.01 | [10] 0.988 | [11] 1 | [12] 1.01

CC1(C)CC(=O)C=C(Sc2nc3ccccc3o2)C1
active: [56] 0.832
inactive: [15] 0.966 | [16] 0.968 | [17] 0.955 | [18] 0.965 | [19] 0.962 | [20] 0.974 | [21] 0.965 | [22] 0.958 | [23] 0.961 | [24] 0.947 | [25] 0.933 | [26] 0.984 | [27] 0.949 | [28] 0.967 | [29] 0.949 | [30] 0.926 | [31] 0.979 | [32] 0.953 | [33] 0.965 | [34] 0.971 | [35] 0.941 | [36] 0.957 | [37] 0.945 | [38] 0.916 | [39] 0.739 | [40] 0.983 | [41] 0.955 | [42] 0.992 | [43] 0.861 | [44] 0.962 | [45] 0.837 | [46] 0.924 | [47] 0.951 | [48] 0.952 | [49] 0.875 | [50] 0.946 | [51] 0.961 | [52] 0.946 | [53] 0.925 | [54] 0.953 | [55] 0.99 | [57] 0.938 | [58] 0.901 | [59] 0.927 | [60] 0.961 | [61] 0.948 | [62] 0.956 | [63] 0.974 | [64] 0.944 | [65] 0.967 | [66] 0.951 | [67] 0.948 | [68] 0.964 | [69] 0.873 | [70] 0.947 | [71] 0.907 | [72] 0.955 | [73] 1.01 | [74] 0.902 | [75] 0.97 | [76] 0.946 | [77] 0.949 | [78] 0.935 | [79] 0.965 | [80] 0.967 | [81] 0.968 | [82] 0.964 | [83] 0.939 | [84] 0.961 | [85] 0.956

Oc1c(Cl)cc(Cl)cc1C=Nc1nc(-c2ccc3ccccc3c2)cs1
inactive: [15] 0.958 | [16] 0.966 | [17] 0.947 | [18] 0.957 | [19] 0.96 | [20] 0.958 | [21] 0.958 | [22] 0.962 | [23] 0.959 | [24] 0.971 | [25] 0.793 | [26] 0.969 | [27] 0.957 | [28] 0.966 | [29] 0.802 | [31] 0.791 | [32] 0.956 | [33] 0.963 | [34] 0.961 | [35] 0.78 | [36] 0.966 | [37] 0.833 | [38] 0.827 | [41] 0.557 | [42] 0.814 | [43] 0.737 | [44] 0.952 | [45] 0.51 | [46] 0.971 | [48] 0.962 | [49] 0.86 | [50] 0.626 | [51] 0.871 | [52] 0.787 | [53] 0.854 | [54] 0.953 | [55] 0.824 | [60] 0.957 | [62] 0.958 | [63] 0.96 | [65] 0.965 | [66] 0.72 | [67] 0.959 | [68] 0.961 | [69] 0.757 | [70] 0.957 | [73] 0.855 | [74] 0.623 | [75] 0.963 | [76] 0.809 | [77] 0.768 | [78] 0.766 | [79] 0.954 | [81] 0.962 | [82] 0.973 | [83] 0.949 | [84] 0.964 | [85] 0.953
active: [30] 0.59 | [39] 0.342 | [40] 0.486 | [47] 0.685 | [56] 0.62 | [57] 0.701 | [58] 0.639 | [59] 0.651 | [61] 0.741 | [64] 0.684 | [71] 0.537 | [72] 0.58 | [80] 0.558

Cc1onc(-c2c(Cl)cccc2Cl)c1-c1nc(-c2ccc3c(c2)OCCO3)cs1
inactive: [1] 1.01 | S. cerevisiae deletion strains, locus YBR229C, strain ROT2, hits give low values 1.01 | S. cerevisiae deletion strains, locus YCL061C, strain MRC1, hits give low values 1 | [22] 1.01 | S. cerevisiae deletion strains, locus YDR150W, strain NUM1, hits give low values 1.03 | S. cerevisiae deletion strains, locus YEL061C, strain CIN8, hits give low values 1.02 | [13] 0.991 | [40] 0.998 | S. cerevisiae deletion strains, locus YHR087W, strain rtc3, hits give low values 1.01 | S. cerevisiae deletion strains, locus YJL187C, strain SWE1, hits give low values 1 | S. cerevisiae deletion strains, locus YJR043C, strain POL32, hits give low values 1.01 | [6] 0.99 | S. cerevisiae deletion strains, locus YLR039C, strain RIC1, hits give low values 0.959 | S. cerevisiae deletion strains, locus YLR058C, strain SHM2 (second series), hits give low values 1.01 | S. cerevisiae deletion strains, locus YLR085C, strain ARP6, hits give low values 0.973 | S. cerevisiae deletion strains, locus YLR262C, strain YPT6, hits give low values 1 | S. cerevisiae deletion strains, locus YML094W, strain GIM5, hits give low values 0.991 | S. cerevisiae deletion strains, locus YMR219W, strain ESC1, hits give low values 1 | [7] 0.993 | S. cerevisiae deletion strains, locus YMR307W, strain GAS1, hits give low values 0.946 | [14] 0.997 | S. cerevisiae deletion strains, locus YNL298W, strain CLA4 (second series), hits give low values 0.987 | S. cerevisiae deletion strains, locus YNL322C, strain KRE1, hits give low values 1.02 | S. cerevisiae deletion strains, locus YNR030W, strain Alg12, hits give low values 1.02 | S. cerevisiae deletion strains, locus YOL006C, strain TOP1, hits give low values 0.999 | [12] 1.04 | S. cerevisiae deletion strains, locus YPL241C, strain CIN2, hits give low values 1.02 | S. cerevisiae deletion strains, locus YPR135W, strain CTF4, hits give low values 0.934 | S. cerevisiae strains, strain wild type, hits give low values 1.01
